This passage reports activity results from PubChem BioAssay.

For one experiment, the target named is Tumor necrosis factor receptor superfamily member 10B (Homo sapiens) (UniProt O14763). The experiment in a line: caspase-8 TRAIL sensitization, hit retest, confirmation, cell-based, NB7+caspase-8, with/without TRAIL, luminescence panel (AID 651596). Particulars: NB7 neuroblastoma + caspase-8, TRAIL sensitization, luminescence viability, with TRAIL, mean of runs, at 10 µM, stronger effect = higher value; in the data active = activity above about 50%; inactive = the rest.
Chain of Tumor necrosis factor receptor superfamily member 10B (Homo sapiens) (O14763 whole entry, looked up): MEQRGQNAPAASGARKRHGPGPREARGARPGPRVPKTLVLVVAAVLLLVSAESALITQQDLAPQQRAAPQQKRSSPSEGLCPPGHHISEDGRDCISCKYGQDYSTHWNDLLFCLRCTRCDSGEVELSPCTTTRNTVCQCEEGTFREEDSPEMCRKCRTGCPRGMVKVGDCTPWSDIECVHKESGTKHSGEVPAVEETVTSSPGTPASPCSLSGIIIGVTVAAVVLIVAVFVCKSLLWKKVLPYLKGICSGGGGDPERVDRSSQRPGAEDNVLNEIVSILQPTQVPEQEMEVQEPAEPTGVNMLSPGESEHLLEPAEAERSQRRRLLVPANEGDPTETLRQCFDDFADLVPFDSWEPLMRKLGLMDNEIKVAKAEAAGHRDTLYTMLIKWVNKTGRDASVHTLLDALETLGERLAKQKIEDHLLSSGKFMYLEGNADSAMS
Take `Clc1ccc(OCc2nn3c(C4CCCCC4)nnc3s2)cc1`: the activity came to 49.8%.

As to `CCOc1ccc(C(=O)Nc2ccc3[nH]ncc3c2)cc1`, the activity stood at 82.6%. As to `CSc1cc(-c2ccc(Cl)cc2)n(Cc2ccccc2)c(=O)c1C#N`, the activity turned out to be 72.2%. Still for that read-out and setting: the result for `CCOC(=O)COc1ccc(-c2nnc(-c3ccccc3)o2)cc1` reads 43.2%; that for `CC1CCC(C(C)C)C(OC(=O)Cn2c(-c3ccc(Cl)cc3)[n+](C)c3ccccc32)C1` (configuration not stated), 76.7%; that for `CC(=O)n1cc(N(C(=O)CCl)c2ccc([N+](=O)[O-])cc2)c2ccccc21`, 97.8%. On to `O=S(=O)(Nc1nc2ccccc2nc1N1CCc2ccccc2C1)c1ccc(Br)cc1`, for which the activity was 55.5%. On the same count and under the same terms, in the case of `Cc1ccnc(NC(=O)CCC2CCCCC2)c1` it was 60.2%; in that of `O=C(Nc1nc2ccccc2[nH]1)C12CC3CC(CC(C3)C1)C2`, 66.2%; in that of `O=C(Nc1ccc(NC(=O)C2CCCCC2)cn1)c1ccco1`, 76.2%. On the same count and under the same terms, the result for `Cc1nc2c(-c3ccc(F)cc3)cnn2c(N)c1-c1ccccc1` reads 88.4%; that for `CCc1ccc(NC(=O)Nc2cccs2)cc1`, 59%; that for `O=c1c2c(nc3cc(-c4ccc(F)cc4)[nH]n13)CCCC2`, 71.5%.

`CCn1cc(Cl)c(C(=O)Nc2ccc3c(c2)OCCO3)n1`: the activity was found to be 39.5%. On the same count and under the same terms, the result for `N#Cc1ccccc1N/C=C/C(=O)c1ccc(Cl)cc1` reads 48.7%; that for `Cc1nc2cc(NC(=O)c3ccc(Br)s3)ccc2s1`, 71.4%; that for `CCC(C)c1ccc(NC(=O)c2ccco2)cc1` (configuration not stated), 81.5%. On the same count and under the same terms, the result for `Cc1ccc(CSc2nc3ccncc3[nH]2)cc1` reads 98.5%; that for `O=C(COC(=O)c1n[nH]c2ccccc12)NC(=O)NC12CC3CC(CC(C3)C1)C2`, 51.5%.

With `CCOc1ccc2nc(NC(=O)c3ccco3)sc2c1`, the activity is 74.4%. On to `CCc1ccc2nc(N(CCCN(C)C)C(=O)c3ccc(C(=O)c4ccccc4)cc3)sc2c1`, for which the activity is 50.6%. The same measure, in the same setting: the result for `Cc1ccc(S(=O)(=O)N2C[C@H]3[C@H]4C(=O)N(C5CCCCC5)C(=O)[C@H]4CC(=O)[C@H]3[C@@H]2c2cccc3ccccc23)cc1` reads -8.53%.

Tested on in a further experiment: not listed separately
Described as above. Particulars: NB7 neuroblastoma + caspase-8, without TRAIL, luminescence viability, without TRAIL, mean of runs, at 10 µM.
As for `O=C(/C=C/c1ccccc1Cl)Nc1cccc(O)c1`, the activity was 42.2%.

As for `COc1ccccc1C(CNc1ccc(S(=O)(=O)N2CCCC2)cc1[N+](=O)[O-])N(C)C` (configuration not stated), the activity came to 55.8%. Take `Cc1cccc(C)c1NC(=O)C1CCN(S(C)(=O)=O)CC1`: the activity is -3.45%. The same measure, in the same setting: in the case of `COc1ccc(C2C(C(=O)N3CCN(c4ccccc4F)CC3)c3ccccc3C(=O)N2C)cc1` (configuration not stated) it was 59%; in that of `O=C(NC(=S)Nc1ccccn1)c1ccc(-c2ccccc2)cc1`, 72.8%; in that of `Cc1cc(C(=O)COC(=O)c2n[nH]c3ccccc23)c(C)n1CC1CCCO1` (configuration not stated), 75.2%.

As to `COc1ccc(Oc2c(Cl)cnn(-c3ccc(F)cc3)c2=O)cc1`, the activity came to 94.2%. In the case of `CCCCc1ccc(NC(=O)c2ccc(N(C)S(C)(=O)=O)cc2)cc1`, the activity was found to be 19.9%.

With `COc1ccc(-c2csc(NC(=O)C3CCN(c4ncnc5sc(C)c(C)c45)CC3)n2)cc1OC`, the activity stood at 62.9%.

`C/C(Cn1nnc([N+](=O)[O-])n1)=N\NC(=O)c1ccc(O)cc1`: the activity worked out at 48.3%. As for `O=C(CC1SC(=O)N(Cc2cccc3ccccc23)C1=O)Nc1nccs1` (configuration not stated), the activity stood at 74.3%. As to `C/C(=N\Nc1nc(C)cc(-c2ccccc2)n1)c1cccc(N)c1`, the activity came to 32.7%. For the compound `C/C(=N\Nc1nc2ccccc2[nH]1)c1ccc(N2CCOCC2)cc1`, the activity stood at 74.9%. As for `COc1ccc(-c2cc3cccc(OC)c3oc2=O)cc1`, the activity is 80.2%. The same measure, in the same setting: the result for `Cn1c(C(=O)NCCC2=CCCCC2)cc2c(=O)n3ccccc3nc21` reads 57.7%; that for `O=C(/C=C/C(Cl)(Cl)Cl)Nc1ccc(Cl)cc1`, 98.9%. Consider `CCN1CCN(c2c(Cl)cccc2NC(=O)c2ccc([N+](=O)[O-])o2)CC1`, for which the activity was 61.3%. On the same count and under the same terms, the result for `CCCOc1ccc(-c2nc(N3CCN(C)CC3)c3ccccc3n2)cc1` reads 67.7%; that for `Clc1ccc(OCc2nn3c(C4CCCCC4)nnc3s2)cc1`, 71.2%; that for `CCOc1ccc(C(=O)Nc2ccc3[nH]ncc3c2)cc1`, 82.7%. With `CSc1cc(-c2ccc(Cl)cc2)n(Cc2ccccc2)c(=O)c1C#N`, the activity is 48.5%. On the same count and under the same terms, the result for `CCOC(=O)COc1ccc(-c2nnc(-c3ccccc3)o2)cc1` reads 33.8%. Still for that read-out and setting: in the case of `CC1CCC(C(C)C)C(OC(=O)Cn2c(-c3ccc(Cl)cc3)[n+](C)c3ccccc32)C1` (configuration not stated) it was 62%. Take `CC(=O)n1cc(N(C(=O)CCl)c2ccc([N+](=O)[O-])cc2)c2ccccc21`: the activity was 99.3%. Still for that read-out and setting: the result for `O=S(=O)(Nc1nc2ccccc2nc1N1CCc2ccccc2C1)c1ccc(Br)cc1` reads 66.2%; that for `Cc1ccnc(NC(=O)CCC2CCCCC2)c1`, 46.5%.

Turning to `O=C(Nc1nc2ccccc2[nH]1)C12CC3CC(CC(C3)C1)C2`, the activity was 65.7%. With `O=C(Nc1ccc(NC(=O)C2CCCCC2)cn1)c1ccco1`, the activity turned out to be 80.6%. Still for that read-out and setting: the result for `Cc1nc2c(-c3ccc(F)cc3)cnn2c(N)c1-c1ccccc1` reads 86.9%; that for `CCc1ccc(NC(=O)Nc2cccs2)cc1`, 45.9%; that for `O=c1c2c(nc3cc(-c4ccc(F)cc4)[nH]n13)CCCC2`, 68.3%. For `CCn1cc(Cl)c(C(=O)Nc2ccc3c(c2)OCCO3)n1`, the activity came to 34.1%. Still for that read-out and setting: the result for `N#Cc1ccccc1N/C=C/C(=O)c1ccc(Cl)cc1` reads 53.1%; that for `Cc1nc2cc(NC(=O)c3ccc(Br)s3)ccc2s1`, 63.1%; that for `CCC(C)c1ccc(NC(=O)c2ccco2)cc1` (configuration not stated), 82.8%. The same measure, in the same setting: in the case of `Cc1ccc(CSc2nc3ccncc3[nH]2)cc1` it was 99.2%. On to `O=C(COC(=O)c1n[nH]c2ccccc12)NC(=O)NC12CC3CC(CC(C3)C1)C2`, for which the activity was 57%.

Consider `CCOc1ccc2nc(NC(=O)c3ccco3)sc2c1`, for which the activity is 69.8%. Same read-out and setting: in the case of `CCc1ccc2nc(N(CCCN(C)C)C(=O)c3ccc(C(=O)c4ccccc4)cc3)sc2c1` it was 18.7%; in that of `Cc1ccc(S(=O)(=O)N2C[C@H]3[C@H]4C(=O)N(C5CCCCC5)C(=O)[C@H]4CC(=O)[C@H]3[C@@H]2c2cccc3ccccc23)cc1`, -13.6%.
